TDP1 inh = TDP1 (human) enzyme inhibition; recombinant TDP1, AlphaScreen DNA substrate cleavage; 350,000 compounds, 0.28% hits; Potency, µM (series often up to 130 µM), inactives show at the highest dose activity change, negative = inhibition, usual class: inhibitors; Q9NUW8; further: nearly all actives have a fitted effect of over 40% in size
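Tdp1 1 nM final; 15 min RT w/ cpd; substrate 15 nM, 5 min; beads 10 ug/ml, 10 min; AlphaScreen read. Neg ctrl: no enzyme.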
VDR inh = inhibitors of human vitamin D receptor. VDR-SRC2-3 peptide fluorescence polarization, 2 h. 400,000 compounds, 0.93% hits. Potency, µM, for the others: max response, negative = inhibition, hits mostly inhibitors. AID 504847
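FP read-out; VDR + SRC2-3 coactivator peptide; 23 nl compound by pintool; 2 h RT incubation; reagents held at 4 deg C, protected from light.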
DT40 TDP1 no CPT = qHTS for Inhibitors of human tyrosyl-DNA phosphodiesterase 1 (TDP1): qHTS in cells in absence of CPT | DT40 Tdp1-/- hTDP1 cells, no CPT, ATP luminescence, 48 h | Potency, µM (doses to about 46.2 µM), inactives show top-dose activity change, negative = growth inhibition, most hits filed as inhibitors | 420,000 compounds, 15% hits; further: nearly all actives have a fitted effect of over 55% in size
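Growth of hTDP1-complemented DT40 Tdp1-knockout cells is measured by ATP luminescence after at least 48 hr compound exposure at 37 °C, with DMSO substituting for the 20 nM CPT used in the parallel screen.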
PLK1 PBD inh = inhibitors of human PLK1 polo-box domain binding; Plk1 PBD binding of FITC phosphopeptide, fluorescence polarization; AID 720504; 360,000 compounds, 2.8% hits; Potency, µM, for inactives: max response, negative = inhibition, most hits filed as inhibitors; P53350; further: series mostly up to about 57 µM; nearly all actives have a fitted effect of over 65% in size
Target sequence (P53350 whole entry, looked up, the tested form may be a part): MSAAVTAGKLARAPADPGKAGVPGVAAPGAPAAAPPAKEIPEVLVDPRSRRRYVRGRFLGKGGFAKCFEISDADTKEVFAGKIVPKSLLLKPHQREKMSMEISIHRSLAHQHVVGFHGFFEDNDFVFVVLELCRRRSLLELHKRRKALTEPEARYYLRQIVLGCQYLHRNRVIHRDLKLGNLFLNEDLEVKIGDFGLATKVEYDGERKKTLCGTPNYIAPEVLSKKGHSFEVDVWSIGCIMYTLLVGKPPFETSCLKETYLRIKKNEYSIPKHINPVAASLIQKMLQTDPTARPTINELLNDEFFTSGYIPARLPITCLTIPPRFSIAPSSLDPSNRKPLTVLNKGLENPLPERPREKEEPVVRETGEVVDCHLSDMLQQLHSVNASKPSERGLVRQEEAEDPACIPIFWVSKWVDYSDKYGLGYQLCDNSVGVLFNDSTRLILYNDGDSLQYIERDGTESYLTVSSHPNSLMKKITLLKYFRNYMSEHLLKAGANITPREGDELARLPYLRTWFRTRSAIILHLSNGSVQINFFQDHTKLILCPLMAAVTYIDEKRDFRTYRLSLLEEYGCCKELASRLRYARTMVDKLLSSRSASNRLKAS
GCN5L2 inh = blocks human GCN5L2 histone acetyltransferase; Q92830; GCN5L2 HAT assay, ThioGlo1 CoA-SH fluorescence; Potency, µM (titrated, usually from 58.9 µM), for the others: at the highest dose activity change, negative = inhibition, most hits filed as inhibitors; 390,000 compounds, 0.21% hits; AID 504327
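qHTS, 1536-well. 20nM enzyme, pH 7.5 HEPES/EDTA/Tween-20 buffer; 15 min compound preinc., RT. Start: 75uM H3(1-25), 70uM AcCoA, 50uM ThioGlo1. Read Ex340/Em540 at t=0 (autofluorescence flag) and t=20 min.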
TDP1 cell CPT = DT40-hTDP1 cell growth loss with CPT | chicken DT40 Tdp1-/-;hTDP1 cells + 20 nM CPT, ATP luminescence, 48 h | Potency, µM (titrated, usually from 46.2 µM), without a hit: at the highest dose activity change, negative = growth inhibition, actives largely listed as inhibitors | 420,000 compounds, 12% hits; further: nearly all actives have a fitted effect of over 55% in size
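Chicken DT40 Tdp1-/- cells stably complemented with human TDP1 were seeded at 400 cells/well in medium containing 20 nM camptothecin, exposed to pin-transferred compounds, and grown at 37 °C for at least 48 hr. Viability was read as ATP luminescence.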
An asterisk follows results filed as active; ? = inconclusive; . = no result given; [ ] = remark or other dose. Only some compounds are listed: those with a hit (about 18% of all), similar ones and a draw of the others. The call rests on the fitted dose curve; in most records, active means well fitted curve in the direction sought with a large enough effect; inconclusive means small, poorly fitted or top-dose-only effect, or another doubt; inactive means no such curve, though single readings can be large; an effect the other way counts as inactive or inconclusive. On the % scale 0 is the no-effect control and ±100 the full control effect; potency means the concentration at half of the fitted maximal effect.

SMILES | TDP1 inh | VDR inh | DT40 TDP1 no CPT | PLK1 PBD inh | GCN5L2 inh | TDP1 cell CPT
CCCCc1nc2c(c3c1C[C@H](C)OC3)CN(C(=O)COC)CC2 | 12%[12.3 µM] | . | . | . | . | .
O=C(O)CCN1C(=O)c2ccc(NC(=O)CSc3ccccc3)cc2C1=O | 1% | ? | ? | 27µM* | 5% | ?
NC(=O)c1sc2nc3c(c(-c4ccco4)c2c1N)CCCC3 | . | 7% | 16µM* | -19% | -6% | ?
CC(Sc1nnc(Cc2cccs2)n1C)C(=O)Nc1ccc(C(N)=O)cc1 (stereo not drawn) | -12% | -5% | 8% | -4% | -4% | 0%
Cc1cc(-n2cnc(-c3cn[nH]c3C)n2)no1 | 7% | ? | 2% | 5% | -5% | -10%
CCCc1cc(=O)[nH]c(SCC(=O)N2c3ccccc3CC2C)n1 (stereo not drawn) | 2% | -19% | 8% | -15% | -4% | -4%
COc1ccc(CN(C)C(=O)COC(=O)c2cc([N+](=O)[O-])ccc2N2CCCC2)c(OC)c1OC | 2% | 21% | 21µM* | -12% | -9% | ?
COC(=O)CSc1nnc(COc2ccc3ccccc3c2)o1 | -3% | 2% | 6% | -17% | -10% | 44%
Cc1cc2nc(-c3ccc(NC(=O)c4ccccc4F)cc3)oc2cc1C | 3%[12.3 µM] | -5% | 8.2µM* | . | -6% | ?
Cc1nc(SCC(=O)Nc2nc3ccccc3s2)c(C#N)c(C)c1C | -2% | -6% | ? | -17% | -2% | ?
CCOc1ccc(N2C(=O)/C(=C\c3ccc(O)c(OC)c3)S(=O)(=O)C2c2cccc([N+](=O)[O-])c2)cc1 (stereo not drawn) | 6% | -17% | ? | -28% | -14% | 18µM*
CC(C)C[C@@H](CNC(=O)OC(C)(C)C)NC(=O)c1nc[nH]c1C(=O)N[C@@H](CC(C)C)C(=O)CNC[C@H](CC(C)C)NC(=O)c1nc[nH]c1C(=O)N[C@@H](Cc1c[nH]c2ccccc12)C(=O)OC(C)(C)C | 1% | 4% | 18µM* | -8% | -16% | ?
CCOc1ccc(OCC(=O)Nc2cc(Cl)ccc2-n2cncn2)cc1 | . | . | ? | 0% | . | ?
CCc1ccccc1NC(=O)Cn1nc(N2CCN(c3ccccc3OC)CC2)ccc1=O | 5% | 13% | 13µM* | . | -6% | ?
O=C(Nc1ccc(C(=O)N2CCCCC2)cc1)c1ccccc1 | . | 10% | -18% | 8% | . | -15%
CCOc1ccc(NC(=O)Cn2c(=O)n(Cc3ccccc3)c(=O)c3sc4ccccc4c32)cc1 | 6% | -7% | 9.2µM* | . | 1% | 6.5µM*
CC(C)(C)n1cnc2cc(NCc3ccccc3Cl)ccc21 | 10% | -11% | 15µM* | . | 2% | ?
Cc1cccc(NC(=O)Cn2c(=O)oc3ccccc32)c1C | . | 12% | ? | -2% | -2% | ?
CCN1C(C(=O)c2ccccc2)=C(OC(=O)c2ccc(Cl)cc2)c2ccccc2S1(=O)=O | 7% | -1% | 23µM* | . | -14% | ?
Cc1ccc(S(=O)(=O)N2CCN(c3nc(-c4ccncc4)nc4ccccc34)CC2)cc1 | -11% | -25% | 11µM* | . | . | -16%
COc1ccc2[nH]c3c(c2c1)CCN1C(=O)C(CC(=O)NCc2ccco2)C[C@H](C(=O)N2CCCCC2)[C@@]31C (stereo partly drawn) | 0%[56.1 µM] | -1% | ? | ? | -6% | -28%
NS(=O)(=O)c1ccc(N=Nc2c(-c3ccccc3)[nH]n(-c3nc(-c4ccccc4)cs3)c2=O)cc1 | 8% | -3% | 3.3µM* | -15% | 7% | 9.2µM*
